Source: PubChem (several laboratories)
Only some compounds are listed: those with a hit (about 5% of all), similar ones and a draw of the others.
SENP7 inh: SENP7 protease inhibition; 1.5% of 330,000 active; inhibition, % at 5 µM; Q9BQF6; recombinant SENP7, Z-RLRGG-aminoluciferin luminescence, 40 min; AID 434973;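 active means inhibition above about 50% at the single test dose, limit read from the data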;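 further: plate controls were DMSO with enzyme for no effect and no enzyme buffer wells for full effect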
AHR activator: activates the human aryl hydrocarbon receptor; AID 2796; activation, % at 5 µM; 2.5% of 320,000 active; P35869; AHR-responsive luciferase reporter cells, luminescence; in the data active means activation above about 47%;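 further: 0% = vehicle wells and 100% = reference agonist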
SENP6 block: SENP6 protease inhibition | Q9GZR1 | Recombinant SENP6 catalytic domain, aminoluciferin luminescence | inhibition, % at 10 µM | 1.8% of 330,000 active | AID 2599;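 active means inhibition above about 50% at the single tested dose, limit read from the data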;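 further: plate controls were DMSO wells with enzyme for no effect and DMSO wells lacking enzyme for full effect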
EBI2 antag: blocks human EBI2 receptor beta-arrestin signaling. P32249. EBI2 beta-arrestin recruitment, luminescence, 7a,25-OHC stimulated. inhibition, % at 5 µM. 0.81% of 360,000 active. AID 651636; in the data active means inhibition above about 38%;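 further: enzyme fragment complementation signal reports receptor beta-arrestin coupling in cells; 0% = agonist plus DMSO wells and 100% = wells without agonist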
Target sequence (P32249 whole entry, looked up, the tested form may be a part): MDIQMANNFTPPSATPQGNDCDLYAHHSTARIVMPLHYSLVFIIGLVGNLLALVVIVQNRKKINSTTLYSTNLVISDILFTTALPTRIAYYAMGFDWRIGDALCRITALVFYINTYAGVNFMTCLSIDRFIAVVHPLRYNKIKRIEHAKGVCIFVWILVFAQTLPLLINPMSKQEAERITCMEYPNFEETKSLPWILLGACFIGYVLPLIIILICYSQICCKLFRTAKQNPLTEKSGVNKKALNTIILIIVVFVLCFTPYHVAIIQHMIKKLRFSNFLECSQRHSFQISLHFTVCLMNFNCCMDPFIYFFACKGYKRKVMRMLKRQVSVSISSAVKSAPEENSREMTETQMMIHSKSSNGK
SENP8 block-1: blocks the human protease SENP8. Q96LD8. purified SENP8, Z-RLRGG-aminoluciferin cleavage, luminescence. inhibition, % at 10 µM. 1.2% of 330,000 active; in the data active means inhibition above about 50%
Target sequence (Q96LD8 whole entry, looked up): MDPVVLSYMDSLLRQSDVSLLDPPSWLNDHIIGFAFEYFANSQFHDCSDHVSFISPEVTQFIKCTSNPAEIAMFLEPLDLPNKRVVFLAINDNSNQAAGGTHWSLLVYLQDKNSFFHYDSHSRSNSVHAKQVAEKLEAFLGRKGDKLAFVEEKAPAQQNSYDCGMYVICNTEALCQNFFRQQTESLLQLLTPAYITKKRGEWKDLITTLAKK
SENP8 block-2: inhibitors of human SENP8 protease; Q96LD8; recombinant SENP8, Nedd8 substrate fluorescence; inhibition, % at 20 µM; 0.64% of 360,000 active; AID 602440; in the data active means inhibition mostly above about 40%, no sharp cut-off; inactive means mostly below about 27%
AHR act confirm: confirmation of human aryl hydrocarbon receptor activators | shares compounds with AHR activator | human cells, AHR-responsive luciferase reporter, luminescence | activation, % at 9 µM | 87% of 2,300 active; in the data active means activation above about 49%;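 further: HepG2 hepatoma cells carrying a DRE-driven firefly luciferase reporter; 0% = vehicle wells and 100% = reference agonist wells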
PXR counter: counter-screen for AHR activators: human PXR activators; activation, % at 11.6 µM; 88% of 2,300 active; cell-based PXR reporter, luciferase luminescence; shares compounds with AHR activator; in the data active means activation above about 11%;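 further: human hepatoma DPX-2 cells expressing full-length human PXR; 0% = DMSO and 100% = reference agonist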
* hit, by the source's call; i = inactive; / = not tested or not shown.

SMILES	SENP7 inh	AHR activator	SENP6 block	EBI2 antag	SENP8 block-1	SENP8 block-2	AHR act confirm	PXR counter
O=C(CCC(=O)Nc1ccc(F)cc1)N/N=C/c1ccccc1O	-15.0	6.4	9.5	2.7	-4.7	-64.3	/	/
CCCC#Cc1cnc2c(c1)C(=O)N([C@H](C)CO)C[C@H](C)[C@@H](CN(C)C(=O)CCN1CCCCC1)O2	/	/	/	-1.1	/	5.7	/	/
CCN1CCn2c3c(c4cc(Cl)ccc42)CCCC31 (stereo unspecified)	9.4	118.1*	-5.9	-1.6	-13.2	-277.8	61.7*	48.4*
CCOc1ccc(Cl)cc1-c1cc(C(=O)Nc2cc(OC)c(OC)c(OC)c2)[nH]n1	/	/	/	11.5	/	15.7	/	/
O=S(=O)(O)c1nc2ccccc2[nH]1	12.3	2.6	1.2	6.6	-6.8	14.5	/	/
CCc1nnc(NC(=O)CSc2nc(C)cc(C)c2C#N)s1	-2.6	101.9*	7.3	0.4	-12.1	-432.2	62.5*	45.1*
Nc1ccc(-n2cc(-c3ccccc3)[nH]c2=S)cc1	3.8	24.4	7.3	-1.5	-10.7	-17.3	/	/
COc1ccc(-c2sc3cc4c(cc3c2C#CC2(O)CCCCC2)OCO4)cc1	-1.5	96.3*	-7.7	-9.8	1.9	i	81.0*	62.6*
COc1cc(C2Nc3cccc4cccc(c34)N2)ccc1OC(C)=O	-2.9	2.6	11.2	-2.5	6.8	10.6	/	/
CC(=O)c1cc(F)ccc1OCC(=O)Nc1ccc2c(c1)OCO2	-2.7	93.5*	10.6	5.1	-4.7	13.0	105.1*	28.7*
O=C(CSc1nc(-c2ccccc2Cl)ns1)Nc1ccc2c(c1)OCO2	-11.8	87.1*	5.1	-1.0	-20.5	6.4	72.5*	16.6*
Cc1ccc(-c2nc3cccnc3s2)cc1NS(C)(=O)=O	2.9	142.1*	0.4	-0.9	2.3	-375.9	120.8*	37.0*
O=C(Nc1ccccc1N1CCCC1)c1ccco1	3.9	7.0	-0.6	-2.8	-0.5	-9.9	/	/
O=[N+]([O-])c1cccc(NC(=S)N2CCc3ccccc3C2)c1	10.7	104.9*	2.2	6.5	3.1	13.7	91.9*	54.0*
COC(=O)Nc1nn(-c2ccc(Cl)cc2)c(=O)c(C#N)c1C	-2.1	96.2*	3.8	-3.2	1.4	-199.6	28.7	14.2*
C=CCN(C(=O)c1ccc(Cl)cc1)c1ccccc1C(=O)NCC(=O)O	-3.3	-1.3	-4.3	3.3	-0.6	13.4	/	/
CCOC(=O)c1ccc(S(=O)(=O)N2CCC(N3CCCCCC3)CC2)cc1	/	/	/	-5.1	/	28.7	/	/
Cc1cc2oc(C(=O)NCc3ccncc3)c(C)c2cc1C	1.9	89.4*	-1.4	2.4	-4.7	10.9	49.8*	28.5*
O=C(NC(=S)Nc1cccc2cccnc12)c1ccccc1	2.8	32.2	-1.6	13.0	-16.0	6.1	/	/
CC1CCC(NC(=O)c2ccc3c(c2)OCO3)CC1 (stereo unspecified)	19.8	25.0	14.7	-15.6	3.3	7.8	/	/
Cn1ccc2cc(NC(=O)Nc3cccnc3)ccc21	3.4	88.9*	-6.2	0.9	0.7	-10.9	55.5*	21.0*
COc1cccc(-n2c(SCC(=O)NCC3CCCO3)nc3c([nH]c4ccccc43)c2=O)c1 (stereo unspecified)	-4.3	88.1*	-5.2	5.2	0.8	-159.7	127.8*	88.6*
O=C(Nc1ccccc1)c1sc(Cl)nc1-c1ccccc1	5.1	4.4	4.1	-7.4	2.4	3.8	/	/
Cn1c(C(O)c2ccccc2F)nc(Cl)c1Cl (stereo unspecified)	5.8	-2.5	-2.9	4.7	1.4	7.3	/	/
Cc1ccc(S(=O)(=O)N(Cc2ccc(C(F)(F)F)cc2)C(=O)N2CCN(C)CC2)cc1	7.5	1.3	2.4	-0.6	5.3	23.3	/	/
SMILES	SENP7 inh	AHR activator	SENP6 block	EBI2 antag	SENP8 block-1	SENP8 block-2	AHR act confirm	PXR counter
O=C(Nc1ccc2c(c1)OCO2)Nc1ccc2c(c1)OCO2	39.3	106.0*	3.3	-16.2	5.7	5.8	44.8	28.2*
COC(=O)c1cc(C(=O)Nc2nnc(C3CC3)s2)cc([N+](=O)[O-])c1	-8.8	80.8*	-15.2	2.4	-9.8	17.7	83.0*	/
COc1cccc(-c2c(NC(=O)c3ccco3)oc3ccc(Cl)cc3c2=O)c1	7.7	103.6*	2.1	-3.1	6.7	-78.7	84.4*	56.7*
Cc1c(C(=O)N2CCOCC2)[nH]c2c1C(=O)CC(c1ccc(Cl)cc1)C2 (stereo unspecified)	2.2	13.9	0.3	-12.3	3.3	21.6	/	/
CCCCCCN1C[C@@H](O)[C@H](n2cc(COC(=O)c3ccccc3)nn2)C[C@@H]1c1ccc(OC)cc1	/	/	/	12.7	/	15.9	/	/
Nc1nc(NCc2ccccc2)nc(Nc2cccc(F)c2)c1[N+](=O)[O-]	3.2	34.7	-10.4	1.4	1.8	19.9	/	/
CC1(C)CC(=O)C2=C(C1)N1C(=C(C#N)C2c2ccc(Cl)cc2)N=C(N)c2ccccc21 (stereo unspecified)	4.5	96.7*	-5.0	1.1	-11.4	-5.3	7.6	159.3*
CC1(C(=O)NCc2ccc(Cl)cc2)CCN1C(=O)c1cccc(F)c1 (stereo unspecified)	/	/	/	-6.9	/	11.7	/	/
O=C(NCc1cccs1)C1CCCN1C(=O)Nc1cccc(F)c1 (stereo unspecified)	11.0	-1.9	20.9	-6.5	8.1	6.4	/	/
O=C(Nc1ccc2c(c1)OCO2)c1cccc(S(=O)(=O)N2CCOCC2)c1	-7.9	111.7*	7.6	-1.8	-3.5	14.2	90.5*	35.6*
O=C(NCc1ccco1)/C(=C\c1ccco1)NC(=O)c1ccco1	1.5	2.1	-1.8	-7.5	2.1	7.6	/	/
COc1ccc(C(=O)Nc2ccc(/C(C)=N/NC(=O)c3ccccc3O)cc2)cc1OC	2.9	6.5	-3.2	-4.5	-5.4	-0.2	/	/
CC(CCc1ccccc1)NC(=O)Cn1cccc1C(=O)c1ccccc1 (stereo unspecified)	-5.6	2.7	15.6	7.2	5.2	13.2	/	/
CCCCN(C)C(=O)c1sc(=O)n(Cc2ccccc2C#N)c1C	/	/	/	1.5	/	1.3	/	/
CC(C)(C)NC(=O)CCCSc1nc2ccccc2s1	-3.6	22.4	-12.4	3.8	-11.2	11.4	/	/
Cc1cc(=O)[nH]c(-c2ccc(C(F)(F)F)cc2)n1	-2.5	87.3*	2.8	-3.4	-1.5	5.8	113.8*	10.9*
O=C(NCCc1csc(-c2cccnc2)n1)c1ccccc1	-6.2	3.9	-5.8	6.7	7.0	1.4	/	/
NC(N)=Nc1ccc(C=C2C=Cc3ccccc32)cc1	/	/	/	-5.6	/	18.9	/	/
COc1ccc(C(=O)Nc2nc3ccccc3[nH]2)cc1OC	-9.6	22.9	-10.2	0.6	-19.2	-20.2	/	/
Cc1ccc(/C=N/NC(=O)c2cccs2)s1	43.4	130.0*	40.3	9.7	20.3	-66.9	45.0	27.5*
